The list is not random: actives were taken first. Their share in the collection is about 19%.
IL1B secr inh = qHTS for Inhibitors of Inflammasome Signaling: IL-1-beta AlphaLISA Primary Screen | THP-1 LPS/ATP IL-1B secretion, AlphaLISA, 16 h; hits give low values | activity change, % at 57.5 µM | actives 4.7% (n = 360,000); in the data active = activity change below about -50%; inconclusive = mostly about -30% to -49%
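Secreted IL-1B measured by AlphaLISA bead assay after 16 h compound exposure of THP-1 cells; compounds (final up to 57.5 uM) added 1 h before LPS (250 ng/mL) and ATP (1.25 mM) stimulation; lower signal means less secretion.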
TDP1 cell CPT = qHTS for Inhibitors of human tyrosyl-DNA phosphodiesterase 1 (TDP1): qHTS in cells in presence of CPT; chicken DT40 Tdp1-/-;hTDP1 cells + 20 nM CPT, ATP luminescence, 48 h; Potency, µM (titrated, usually from 46.2 µM), without a hit: top-dose activity change, negative = growth inhibition, usual class: inhibitors; actives 12% (n = 420,000); AID 686979, 2013; note: potency is the fitted concentration of half-maximal effect; nearly all actives have a fitted effect of over 55% in size
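Chicken DT40 Tdp1-/- cells complemented with human TDP1, 400 cells/well, exposed to compounds plus 20 nM camptothecin for at least 48 h at 37 C; viability read as ATP content by CellTiter-Glo luminescence.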
HT1080 IDH1KD tx = qHTS for induction of synthetic lethality in tumor cells producing 2HG: qHTS for the HT-1080-IDH1KD cell line. actives 2% (n = 360,000). Potency, µM (doses to about 46.1 µM), without a hit: at the highest dose activity, negative = toxicity, actives largely listed as cytotoxic. AID 686971, 2013. HT-1080 IDH1 knockdown viability, ATP luminescence, 48 h;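 note: potency is the fitted concentration of half-maximal effect; 0% = DMSO wells and -100% = cell-free medium wells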
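CellTiter-Glo luminescence after 48 h compound exposure at 37 degrees C of IDH1-knockdown HT-1080 cells in 5% FBS RPMI. %Activity scaled between DMSO wells and cell-free media wells, with curves fitted and assigned curve classes.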
HT1080-NT tox = qHTS for induction of synthetic lethality in tumor cells producing 2HG: qHTS for the HT-1080-NT fibrosarcoma cell line; actives 1.6% (n = 360,000); HT-1080-NT fibrosarcoma viability, CellTiter-Glo ATP luminescence, 48 h; Potency, µM (highest dose often 46.1 µM), without a hit: at the top dose activity, negative = less viability, usual class: cytotoxic;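 note: NT is the 2HG producing partner of a matched IDH1 knockdown line; potency is the fitted concentration of half-maximal effect; 0% = DMSO-treated cells and -100% = media-only wells without cells; nearly all actives have a fitted effect of over 55% in size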
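A 48-hour cytotoxicity screen used HT-1080-NT cells plated 2 hours before compound delivery. ATP-based CellTiter-Glo luminescence measured viability, normalized to DMSO and no-cell controls.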
TDP1 cell noCPT = qHTS for Inhibitors of human tyrosyl-DNA phosphodiesterase 1 (TDP1): qHTS in cells in absence of CPT | DT40 Tdp1-/- hTDP1 cells, no CPT, ATP luminescence, 48 h | Potency, µM (top dose mostly 46.2 µM), for the others: top-dose activity change, negative = growth inhibition, hits mostly inhibitors | actives 15% (n = 420,000) | AID 686978, 2013; note: potency is the fitted concentration of half-maximal effect; nearly all actives have a fitted effect of over 55% in size
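Growth of hTDP1-complemented DT40 Tdp1-knockout cells is measured by ATP luminescence after at least 48 hr compound exposure at 37 °C, with DMSO substituting for the 20 nM CPT used in the parallel screen.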
ELG1 DNA repair = qHTS screen for small molecules that inhibit ELG1-dependent DNA repair in human embryonic kidney (HEK293T) cells expressing luciferase-tagged ELG1; HEK293T ELG1-luciferase reporter, luminescence, 16 h; DNA damage induced by 5-fluorouridine; Potency, µM (top dose mostly 46.1 µM), for inactives: at the highest dose activity change, negative = inhibition, actives largely listed as inhibitors; actives 2.3% (n = 330,000); note: potency is the fitted concentration of half-maximal effect; nearly all actives have a fitted effect of over 55% in size
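Reporter activity after DNA damage by 5-fluorouridine is monitored. Compound-treated cells incubate 16 hr at 37 °C, then ONE-Glo is added for 30 min before luminescence reading.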
Active calls of the source: *; u = inconclusive; x = not tested or not shown. Unless noted, calls come from the whole dose curve; as a rule, active = well fitted curve in the direction sought with a large enough effect; inconclusive = small, poorly fitted or top-dose-only effect, or another doubt; inactive = no such curve, though single readings can be large; an effect the other way counts as inactive or inconclusive. Unless noted, % is set by controls: 0 for no effect and ±100 for the full control effect.

SMILES	IL1B secr inh	TDP1 cell CPT	HT1080 IDH1KD tx	HT1080-NT tox	TDP1 cell noCPT	ELG1 DNA repair
COc1ccccc1N1CCN(C(=O)C2CCCN(S(=O)(=O)c3ccc4c(c3)oc(=O)n4C)C2)CC1 (centres undefined)	4.4	25.9µM*	-17.4%	-2.7%	8.2µM*	u
Cc1cc(NC(=O)CS(=O)c2cn(Cc3cccc(Cl)c3)c3ccccc23)no1 (centres undefined)	17.3	20.6µM*	u	-19.3%	16.4µM*	x
CCCCNC(=O)C1CC(c2cccc(F)c2)=NO1 (centres undefined)	1.1	-12.2%	8.8%	13.7%	-14.8%	u
O=C(NCCc1ccc(Cl)cc1)c1cc(S(=O)(=O)N2CCCCC2)c[nH]1	9.7	23.1µM*	-16.7%	4.7%	9.2µM*	u
CCOc1ccc(C(=O)CC(C(=O)O)N2CCCCC2)cc1 (centres undefined)	-57.1*	13µM*	u	u	u	-28.2%
S=c1[nH]nc(C2CC2c2ccc(Cl)cc2)n1-c1ccc(Cl)cc1 (centres undefined)	-102.2*	u	-11.0%	-6.7%	u	0.5%
O=[N+]([O-])c1ccc(Cl)cc1P(=O)(O)c1cc(Cl)ccc1[N+](=O)[O-]	5.1	4.4%	7.5%	5.2%	7.3%	x
Cc1ccc(S(=O)(=O)N/N=C\c2ccc(Cl)c([N+](=O)[O-])c2)cc1	-13.0	u	u	-11.9%	-16.0%	4.7%
CC(C)(O)c1[nH]c2cc(F)ccc2c1C(C)(C)O	21.5	u	-4.3%	3.0%	-25.1%	-11.3%
O=C(c1cccc(F)c1)N1CCc2ccccc21	8.5	-5.1%	-26.5%	-10.5%	-21.0%	8.1%
CCCC(=O)Nc1nc(-c2ccc(Cl)s2)cs1	0.0	16.4µM*	-10.2%	-4.5%	5.8µM*	0.2%
COc1ccc(Nc2cc(C(=O)NCc3cccs3)c3ccccc3n2)cc1	x	1.7%	x	x	-14.0%	x
CC1c2cc3c(cc2CCN1S(=O)(=O)c1ccccc1)OCCCO3 (centres undefined)	19.6	u	-3.4%	14.0%	-20.1%	-1.3%
Cc1ccc(-c2ccnc(-n3ncc(C(=O)NC[C@@H]4CCCN5CCCC[C@H]45)c3C3CC3)n2)o1	x	13.4%	x	x	-13.9%	x
CC1(C(=O)NCc2cccs2)Cc2c(-c3ccc4c(c3)OCO4)ccnc2O1 (centres undefined)	39.8	1.3µM*	u	u	2.31µM*	x
O=C(Nc1ccc(Br)cc1)c1ccco1	-8.5	-27.4%	-5.6%	-16.5%	u	u
CCN(CC)CCCN(C(=O)c1cccc(C)c1)c1nc(-c2ccc(OC)cc2)cs1	-50.4*	-58.8%	u	-29.4%	7.31µM*	-17.8%
COc1ccc(OC)c(-c2csc(N(Cc3ccco3)C(=O)c3cccs3)n2)c1	-7.5	u	-17.5%	-21.0%	u	u
Cn1nccc1NC(=O)COCC(=O)O	18.5	3.4%	15.7%	8.4%	0.3%	3.7%
Fc1ccc(/C=N/NC(=S)Nc2ccc(Cl)cc2)cc1F	-5.3	u	9.7%	12.3%	23.1µM*	u
NCCNc1ccc([N+](=O)[O-])c(NC2CC2)c1	0.0	u	-1.8%	-6.5%	u	u

Screening results deposited in PubChem BioAssay by National Center for Advancing Translational Sciences (NCATS).
